Growth data for 32 compounds are collected here from PubChem BioAssay (NCI).

What all share (assay): NCI-60 one-dose screen, 48 h (100 = growth as untreated, 0 = no growth, -100 = all killed)
Details in all cases: 10 µM unless noted

Assay [1] has as its system HT29 colon.
Assay [2] relates to SNB-75 CNS.
Assay [3] has as its system U251 CNS.
Assay [4] relates to PC-3 prostate.
The subject of assay [5] is SK-MEL-5 melanoma.
For assay [6], the system named is UACC-62 melanoma.
The test system of assay [7] is LOX IMVI melanoma.
Assay [8] relates to SK-MEL-28 melanoma.
Assay [9] has as its system SK-MEL-2 melanoma.
Assay [10] relates to SNB-19 CNS.

Compounds without any hit were thinned out: in the full panel of roughly 83,000, 20% have a hit.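 Single-dose data. Exposure time 48 hours. Values below 10 considered active.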 Unmarked numbers belong to inactive results. Active and inactive are the calls of the source.

On to `CCN(CC)CCNc1ccc(Cl)cc1Cl`, for which the growth in [1] is 101%; in assay [2], 98.5%; in [3] it was 102%; in assay [4], 97.3%; in [5], 103%; in assay [6] it was 112%. In addition, the growth is 102% in [7], 118% in assay [8] and 108% in assay [9].
As to `CC(CCC(=O)O)(NC(=O)c1ccc([N+](=O)[O-])cc1)C(=O)O` (stereo not drawn), the growth in assay [1] is 109%; in assay [2], 91.6%; in assay [3], 104%; in [4] it was 98.4%; in assay [5], 101%; in assay [6], 109%. For the same compound, the growth is 97.1% in assay [7], 107% in assay [8] and 108% in [9].
Consider `Fc1ccc([C@@H]2CCNC[C@H]2COc2ccc3c(c2)OCO3)cc1`, for which the growth in assay [1] was 14.9%; in assay [2], 57.6%; in assay [10], 80.2%; in [4] it was 53.6%; in [6], 57.5%; in assay [7], 42.9%. Further, the growth in assay [8] was 94.4%; in assay [9], 83.8%.
`O=c1[nH]c(Cl)nc2c1cnn2-c1ccccc1`: the growth in assay [1] is 64.4%; in [2], 82.9%; in [3] it was 100%; in assay [4], 76.6%; in assay [5], 96.5%; in assay [6] it was 67.6%. The figures for the growth in [7], in assay [8] and in [9] were 71.7%, 70.7% and 103%, respectively.
In the case of `C=C1CC[C@@H]2[C@](C)(COC(C)=O)[C@H](OC(C)=O)CC[C@@]2(C)[C@@H]1CC(Nc1ccc(S(=O)(=O)Nc2cc(C)on2)cc1)C1=CCOC1=O` (stereo partly drawn), the growth in assay [1] is -11% (active); in assay [2] it was 59.4%; in assay [3], 30%; in [4] it was 70.8%; in assay [5], 44.1%; in assay [6], 19.8%. For the same compound, the results for the growth in assay [7], in assay [8] and in assay [9] were -72.7% (active), 38.1% and 63%, respectively.
For `COc1ccc2c3c(c(OCCCN(C)C)nc2c1)-c1ccc(Cl)cc1C3=O`, the growth was -80.8% (active) in assay [1]; 53% in assay [2]; -84.9% (active) in assay [3]; -19.5% (active) in assay [4]; 39.2% in assay [5]; -49% (active) in [6]. Besides, the growth was -93.3% (active) in assay [7], -74.2% (active) in [8] and 72.5% in assay [9].
With `COc1cc(Oc2cc(-c3cccnc3)ccc2NC(=O)Nc2ccc(F)cc2F)cc(OC)c1OC`, the growth in assay [1] is 105%; in assay [2], 83.8%; in assay [3], 92.2%; in assay [4], 84.3%; in [5], 92.6%; in assay [6] it was 88.9%. Besides, the growth is 107% in [7], 119% in [8] and 112% in [9].
For the compound `COc1ccc2c(c1)C(=O)c1c-2c(OCCCN(C)C)nc2cc(Br)ccc12`, the growth is -19.7% (active) in [1]; 79.2% in [2]; -75.7% (active) in assay [3]; 63.8% in assay [4]; 87.4% in assay [5]; 86.4% in [6]. The growth is 20.7% in [7], -48.6% (active) in assay [8] and 97.7% in assay [9].
In the case of `COc1cc(/C=C/c2nnc(-c3cc(-c4ccccc4)n[nH]3)o2)cc(OC)c1OC`, the growth in [1] is 96.8%; in assay [2], 67.4%; in [10], 102%; in assay [5], 84.5%; in assay [6], 92.9%; in assay [7], 95.4%. Besides, the growth in assay [8] is 87.9%; in assay [9], 89.7%.
Take `O=c1ccn(C2OC(CO)C(O)C2F)c(=O)[nH]1` (stereo not drawn): the growth was 104% in [1]; 93% in [2]; 101% in assay [10]; 107% in [5]; 92.4% in [6]; 106% in assay [7]. In addition, the values for the growth in assay [8] and in assay [9] were 116% and 119%, respectively.
With `COc1ccc2nc3cc(Cl)ccc3c(N3CCN(c4ccnc(Nc5ccc(F)cc5)n4)CC3)c2c1`, the growth was 83.3% in [1]; 69.1% in assay [2]; 82.4% in [10]; 67.3% in [4]; 77.4% in [6]; 104% in [8].
For the compound `CC[C@H](C)C(=O)O[C@H]1C[C@@H](C)C=C2C=C[C@H](C)[C@H](CC[C@@H]3C[C@@H](O)CC(=O)O3)[C@H]21`, the growth was 95.4% in assay [1]; 58.3% in assay [2]; 64.9% in assay [10]; 33.9% in [4]; 23.7% in [6]; 25.1% in assay [7]. Moreover, the growth in assay [8] is 90.6%.
In the case of `CN(CC(=O)N(Cc1ccc(C2CCCCC2)cc1)c1ccc(C(=O)O)cc1)S(=O)(=O)c1c(F)c(F)c(F)c(F)c1F`, the growth in assay [1] is -22.3% (active); in assay [2], 68.6%; in [3], -25.4% (active); in assay [4], 10.4%; in assay [5], 86.6%; in assay [6], -7.33% (active). The growth in assay [7] is -64.1% (active); in assay [8], -51.8% (active); in [9] it was -31.7% (active).
For `COc1ccc(Nc2nccc(N3CCN(c4c5ccc(Cl)cc5nc5ccc(OC)cc45)CC3)n2)cc1`, the growth is 44.6% in assay [1]; 67.5% in assay [2]; 92.2% in assay [10]; 57.9% in assay [4]; 76.4% in [6]; 105% in assay [8].
With `COC(=O)C[C@@H]1CC=CC(=O)/C1=C(O)/C=C/c1ccccc1`, the growth in assay [1] is -65.3% (active); in [10], 2.77% (active); in assay [3] it was -67.4% (active); in assay [4] it was 3.43% (active); in assay [5], -97.8% (active); in assay [6], -67.5% (active). Also, the growth in assay [7] is -93.3% (active); in assay [8], -35.5% (active); in [9], -22% (active).
Consider `ClC1=C(Cl)C(Cl)=C(Cl)C1=C/C=C/c1ccccc1`, for which the growth in assay [1] is 7.03% (active); in assay [2], 19.8%; in [3] it was -93.3% (active); in [5], -97.3% (active); in [6], -83.6% (active); in [7] it was -91.6% (active). Moreover, in assay [8], the growth was -74.1% (active).
`c1ccc(N2CCN(c3nncc4ccccc34)CC2)nc1`: the growth in assay [1] was 98.2%; in [2], 105%; in assay [3], 96.9%; in [4] it was 101%; in assay [5], 97.5%; in assay [6], 99.6%. The growth in assay [7] is 97.5%; in assay [8] it was 108%; in assay [9] it was 103%.
For `Clc1ccc2c(Nc3ccc4oc(NCCN5CCCC5)nc4c3)ccnc2c1`, the growth in assay [1] is 38.1%; in assay [2], 79.8%; in assay [3], 70.1%; in assay [4], 79.9%; in assay [5], 99.1%; in assay [6], 94.2%. Moreover, the growth in assay [7] was 29.5%; in [8] it was 89.6%; in assay [9] it was 105%.
`C=C(C[C@](O)(C(=O)/C=C/c1ccc(Cl)cc1)C(=O)OC)c1ccccc1`: the growth in [1] is 16.4%; in assay [2] it was 75.7%; in assay [3], 28.6%; in [4], 65.4%; in [5], 76%; in [6] it was 53.8%. For the same compound, the growth is -72.4% (active) in assay [7], 95.4% in [8] and 102% in assay [9].
`Cc1cc(C(C)(C)c2cc(C)c(O)c(CN(C)C)c2)cc(CN(C)C)c1O`: the growth in assay [1] is 76.3%; in [2], 90.1%; in assay [3], 67.8%; in [4], 80%; in assay [5], 85.8%; in assay [7] it was 81.8%. Also, the growth in [8] is 79.2%; in assay [9], 101%.
With `COc1ccc(C2CC(c3ccc(OC)c(OC)c3)=NN2C(=O)c2cc(OC)c(OC)c(OC)c2)c(OC)c1` (stereo not drawn), the growth in assay [1] is 59.9%; in assay [10], 91.8%; in assay [3] it was 80.6%; in [4], 64.3%; in assay [5] it was 42%; in assay [6] it was 58%. For the same compound, the growth in [7] was 56.6%; in assay [8] it was 80.2%; in assay [9], 68.2%.
On to `CCCCCCCCCCCCCCCCCC1=NC(C)(C)CN1CCO`, for which the growth is -44.7% (active) in assay [1]; 38.2% in [10]; -57.9% (active) in [3]; -52.4% (active) in assay [4]; -65.3% (active) in assay [5]; -77.1% (active) in [6]. Moreover, the growth is -67% (active) in assay [7] and -78% (active) in assay [8].
Regarding `COc1cc(C2C=C(c3ccc(C)cc3)Nc3nc(SC)[nH]c(=O)c32)ccc1Oc1ccnc2cc(Cl)ccc12` (stereo not drawn), the growth was 65.3% in [1]; 71.7% in assay [10]; 80.1% in [3]; 60.2% in assay [4]; 63.1% in assay [5]; 61.5% in assay [6]. The growth was 79.9% in assay [7], 97% in [8] and 78.9% in assay [9].
Take `CSc1ncc2ncn(C3OC(CO)C(O)C3O)c2n1` (stereo not drawn): the growth in assay [1] was 108%; in assay [2] it was 96%; in assay [3], 103%; in [5] it was 129%; in [6], 103%; in assay [7], 108%. For the same compound, the growth in assay [8] was 115%.
Regarding `c1cnc2ccc3ncccc3c2c1`, the growth was 113% in assay [1]; 89.5% in assay [2]; 104% in assay [3]; 106% in [5]; 99.2% in assay [6]; 97.9% in assay [7]. For the same compound, the growth in assay [8] is 85.5%.
As to `CCc1[nH]nc(-c2ccc(OC)cc2)c1-c1ccccc1OCCN(CC)CC`, the growth in assay [1] is 85.9%; in assay [2], 60.4%; in assay [4], 76%; in [5], 85.2%; in [6], 106%; in assay [7], 80.2%. For the same compound, the growth was 107% in [8] and 95.5% in assay [9].
Take `N#CCCCCCn1c2ccccc2c2c3c(c4c5ccccc5[nH]c4c21)C(=O)N(O)C3=O`: the growth is 3.99% (active) in assay [1]; 29.4% in assay [2]; -46.2% (active) in assay [3]; -3.49% (active) in assay [4]; -97% (active) in [5]; -35.7% (active) in assay [6]. Moreover, the growth in assay [7] was -81% (active); in [8], -2.36% (active); in assay [9] it was 3.52% (active).
For `CCC1=C(c2ccc(OC)cc2)C(C)(C)Oc2cc(O)c(CN3CCCC3)cc21`, the growth is 66.6% in [1]; 75% in [2]; 82.5% in assay [3]; 70.5% in assay [4]; 67% in [5]; 59.3% in assay [7]. The growth in [8] is 101%; in assay [9] it was 86.3%.
In the case of `CC1=CC(=O)C(C(C)=Nc2ccccc2Cl)C(=O)O1` (stereo not drawn), the growth was 101% in assay [1]; 83.6% in [2]; 103% in assay [3]; 120% in assay [5]; 98% in assay [6]; 83.6% in [7]. The growth in assay [8] was 105%.
Consider `C=C(C[C@@](O)(C(=O)Oc1ccccc1)C(=O)C1CCCCC1)c1ccccc1`, for which the growth was 103% in assay [1]; 72.3% in assay [2]; 95.8% in [3]; 84.2% in [4]; 96.3% in assay [5]; 90.3% in assay [6]. Moreover, the growth in assay [7] was 101%; in assay [8], 98%; in [9], 105%.
Consider `CCN(CC)c1ccc(CN(CC(=O)c2ccc(Cl)c(Cl)c2)Cc2ccccc2)cc1`, for which the growth in [1] was 105%; in assay [2], 93%; in assay [3], 103%; in [4], 83%; in assay [5], 97.9%; in [6], 90.9%. The growth in assay [7] is 94.3%; in assay [8], 110%; in assay [9] it was 96.9%.
Turning to `O=C(/C=C/c1ccccc1Cl)c1ccc(O)cc1`, the growth in assay [1] was 14.5%; in assay [2] it was 46.7%; in assay [3], 31.4%; in assay [5], 58.1%; in assay [6] it was 73.4%; in assay [7] it was 36.2%. Further, the growth in [8] is 96.1%.
